{"source": "PubChem BioAssay (EPA / NIEHS)", "note": "The source made the active and inactive calls. The calls were made as follows, unless noted: active = hit-call score of the fitted dose curve at least 0.9, where 1 is the maximum; inconclusive = response in the unintended direction; inactive = score below 0.9."}
{"molecular_target": "Peroxisome proliferator-activated receptor gamma (Homo sapiens) (UniProt P37231)", "sequence (P37231 whole entry, looked up)": "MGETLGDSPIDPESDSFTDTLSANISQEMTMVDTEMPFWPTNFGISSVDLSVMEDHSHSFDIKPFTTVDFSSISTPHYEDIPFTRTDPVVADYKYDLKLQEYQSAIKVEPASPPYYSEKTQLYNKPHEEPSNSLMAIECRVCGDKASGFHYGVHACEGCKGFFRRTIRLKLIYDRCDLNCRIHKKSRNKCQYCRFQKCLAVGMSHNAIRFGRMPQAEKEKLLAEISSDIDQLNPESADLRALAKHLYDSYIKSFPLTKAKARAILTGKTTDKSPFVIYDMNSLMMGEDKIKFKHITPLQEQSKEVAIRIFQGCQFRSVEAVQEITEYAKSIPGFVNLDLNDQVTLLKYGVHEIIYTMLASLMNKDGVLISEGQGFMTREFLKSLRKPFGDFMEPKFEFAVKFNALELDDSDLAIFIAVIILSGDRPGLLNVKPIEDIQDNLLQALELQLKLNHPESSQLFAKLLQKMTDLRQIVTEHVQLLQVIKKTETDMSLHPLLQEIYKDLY", "experiment": "OT_PPARg_PPARgSRC1_1440: Odyssey Thera (OT) 24-hour Protein-Complementation Assay for Peroxisome Proliferator-activated Receptor Gamma/ SRC-1 Co-activator (AID 2283388);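 also: nuclear to cytoplasmic ratio of reconstituted Venus YFP fluorescence in fixed imaged cells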", "conditions": "not given", "procedure,_shortened": "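Readout is the 488 nm N/C fluorescence ratio from fixed, Draq5-stained HEK293T cells after 24 h compound exposure. Cells carried transiently transfected PPARg and SRC-1 fused to Venus fragments, transfected 48 h before treatment.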"}
{"smiles": "CCC(=O)Nc1ccc(Cl)c(Cl)c1", "outcome": "inactive"}
{"smiles": "CCOP(=S)(OCC)SCCSCC", "outcome": "inactive"}
{"smiles": "CCNc1nc(Cl)nc(NC(C)(C)C#N)n1", "outcome": "inactive"}
{"smiles": "CNC(=O)ON=C(SC)C(=O)N(C)C", "outcome": "inactive"}
{"smiles": "S=C1NCCN1", "outcome": "inactive"}
{"smiles": "CCc1cnc(C2=NC(C)(C(C)C)C(=O)N2)c(C(=O)O)c1", "note": "(stereo not given)", "outcome": "inactive"}
{"smiles": "CCOP(=S)(OCC)Oc1ccc([N+](=O)[O-])cc1", "outcome": "inactive"}
{"smiles": "CC(C1CC1)C(O)(Cn1cncn1)c1ccc(Cl)cc1", "note": "(stereo not given)", "outcome": "inactive"}
{"smiles": "CCCOc1nn(C(=O)NS(=O)(=O)c2ccccc2C(=O)OC)c(=O)n1C", "outcome": "inactive"}
{"smiles": "CC(C)=CC1C(C(=O)OCN2C(=O)C3=C(CCCC3)C2=O)C1(C)C", "note": "(stereo not given)", "outcome": "inactive"}
{"smiles": "O=[N+]([O-])c1cc(C(F)(F)F)c(Cl)c([N+](=O)[O-])c1Nc1ncc(C(F)(F)F)cc1Cl", "outcome": "inactive"}
{"smiles": "CC(=NC#N)N(C)Cc1ccc(Cl)nc1", "outcome": "inactive"}
{"smiles": "CCC(=NOC/C=C/Cl)C1=C(O)CC(C2CCOCC2)CC1=O", "note": "(stereo not given)", "outcome": "inactive"}
{"smiles": "FC(F)C(F)(F)OCC(Cn1cncn1)c1ccc(Cl)cc1Cl", "note": "(stereo not given)", "outcome": "inactive"}
{"smiles": "CC(C)[C@H](C(=O)O[C@H](C#N)c1cccc(Oc2ccccc2)c1)c1ccc(Cl)cc1", "outcome": "inactive"}
{"smiles": "N#CSCSC#N", "outcome": "inactive"}
{"smiles": "C[N+]1(C)CCCCC1", "outcome": "inactive"}
{"smiles": "O=c1ccc(=O)[nH][nH]1", "outcome": "inactive"}
{"smiles": "COP(=O)(NC(C)=O)SC", "note": "(stereo not given)", "outcome": "inactive"}
{"smiles": "CCOP(=S)(OCC)Oc1cc(C)nc(C(C)C)n1", "outcome": "inactive"}
{"smiles": "CC[C@H](C)[C@H]1O[C@]2(C=C[C@@H]1C)C[C@@H]1C[C@@H](C/C=C(\\C)[C@@H](O[C@H]3C[C@H](OC)[C@@H](O[C@H]4C[C@H](OC)[C@@H](NC)[C@H](C)O4)[C@H](C)O3)[C@@H](C)/C=C/C=C3\\CO[C@@H]4[C@H](O)C(C)=C[C@@H](C(=O)O1)[C@]34O)O2", "outcome": "inactive"}
{"smiles": "O=C(O)c1cc(Oc2ccc(C(F)(F)F)cc2Cl)ccc1[N+](=O)[O-]", "outcome": "inactive"}
{"smiles": "Nc1c(Cl)cc([N+](=O)[O-])cc1Cl", "outcome": "inactive"}
{"smiles": "COP(=O)(OC)SCn1c(=O)oc2cc(Cl)cnc21", "outcome": "inactive"}
{"smiles": "CSc1nc(NC(C)C)nc(NC(C)C)n1", "outcome": "inactive"}
{"smiles": "CCOP(=S)(OCC)Oc1ccc2c(C)c(Cl)c(=O)oc2c1", "outcome": "inactive"}
{"smiles": "CNC(=O)ON=C(C)SC", "outcome": "inactive"}
{"smiles": "COc1cc(OC)nc(Sc2cccc(Cl)c2C(=O)O)n1", "outcome": "inactive"}
{"smiles": "CCCCN(CC)c1c([N+](=O)[O-])cc(C(F)(F)F)cc1[N+](=O)[O-]", "outcome": "inactive"}
{"smiles": "CN(C)NC(=O)CCC(=O)O", "outcome": "inactive"}
{"smiles": "CC1=NNC(=O)N(/N=C/c2cccnc2)C1", "outcome": "inactive"}
{"smiles": "CCOC(=O)COc1cc(-c2nn(C)c(OC(F)F)c2Cl)c(F)cc1Cl", "outcome": "inactive"}
{"smiles": "CN(C)C(=O)Nc1cccc(C(F)(F)F)c1", "outcome": "inactive"}
{"smiles": "Cc1nn(-c2cc(NS(C)(=O)=O)c(Cl)cc2Cl)c(=O)n1C(F)F", "outcome": "inactive"}
{"smiles": "CCc1cccc(C)c1N(C(=O)CCl)C(C)COC", "note": "(stereo not given)", "outcome": "inactive"}
{"read-out": "not listed separately", "experiment": "CEETOX_H295R_OHPREG: CeeTox H295R High-throughput Steroidogenesis Assay for OH-Pregnenolone (OHPREG) (AID 2283434; active = hit-call score of the fitted dose curve at least 0.9, where 1 is the maximum; inactive = score below 0.9)", "conditions": "actives raise or lower the signal", "procedure,_shortened": "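Secreted 17alpha-hydroxypregnenolone measured by HPLC-MS/MS after liquid-liquid extraction. Human adrenal H295R cells received 48 h forskolin (10 uM) stimulation before 48 h chemical exposure at 0.1% final DMSO; MTT viability in same wells; bidirectional fit against DMSO.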"}
{"smiles": "CCC(=O)Nc1ccc(Cl)c(Cl)c1", "outcome": "inactive"}
{"smiles": "CCNc1nc(Cl)nc(NC(C)(C)C#N)n1", "outcome": "inactive"}
{"smiles": "CNC(=O)ON=C(SC)C(=O)N(C)C", "outcome": "inactive"}
{"smiles": "CCOP(=S)(OCC)Oc1ccc([N+](=O)[O-])cc1", "outcome": "inactive"}
{"smiles": "CC(C1CC1)C(O)(Cn1cncn1)c1ccc(Cl)cc1", "note": "(stereo not given)", "AC50": "4.38 µM (active)"}
{"smiles": "FC(F)C(F)(F)OCC(Cn1cncn1)c1ccc(Cl)cc1Cl", "note": "(stereo not given)", "outcome": "inactive"}
{"smiles": "C#CC(C)(C)NC(=O)c1cc(Cl)cc(Cl)c1", "AC50": "13.4 µM (active)"}
{"smiles": "CCOP(=S)(OCC)Oc1cc(C)nc(C(C)C)n1", "outcome": "inactive"}
{"smiles": "O=C(O)c1cc(Oc2ccc(C(F)(F)F)cc2Cl)ccc1[N+](=O)[O-]", "outcome": "inactive"}
{"smiles": "CSc1nc(NC(C)C)nc(NC(C)C)n1", "outcome": "inactive"}
{"smiles": "CCOP(=S)(OCC)Oc1ccc2c(C)c(Cl)c(=O)oc2c1", "outcome": "inactive"}
{"smiles": "CNC(=O)ON=C(C)SC", "outcome": "inactive"}
{"smiles": "CCCCN(CC)c1c([N+](=O)[O-])cc(C(F)(F)F)cc1[N+](=O)[O-]", "outcome": "inactive"}
{"smiles": "CN(C)NC(=O)CCC(=O)O", "outcome": "inactive"}
{"smiles": "CCOC(=O)COc1cc(-c2nn(C)c(OC(F)F)c2Cl)c(F)cc1Cl", "outcome": "inactive"}
{"smiles": "CN(C)C(=O)Nc1cccc(C(F)(F)F)c1", "outcome": "inactive"}
{"smiles": "CCc1cccc(C)c1N(C(=O)CCl)C(C)COC", "note": "(stereo not given)", "outcome": "inactive"}
{"read-out": "not listed separately", "experiment": "CEETOX_H295R_OHPROG: CeeTox H295R High-throughput Steroidogenesis Assay for OH-Progesterone (OHPROG) (AID 2283435; active = hit-call score of the fitted dose curve at least 0.9, where 1 is the maximum; inactive = score below 0.9;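 as to AC50: 17alpha-hydroxyprogesterone secreted into medium measured by HPLC-MS/MS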)", "conditions": "actives raise or lower the signal", "procedure,_shortened": "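Medium steroid levels read by LC-MS/MS after 48 h chemical treatment (0.1% DMSO) of human adrenal H295R cells that had been forskolin-primed (10 uM, 48 h). Gain or loss fitted against DMSO; MTT cytotoxicity checked per well.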"}
{"smiles": "CCC(=O)Nc1ccc(Cl)c(Cl)c1", "AC50": "3.97 µM (active)"}
{"smiles": "CCNc1nc(Cl)nc(NC(C)(C)C#N)n1", "outcome": "inactive"}
{"smiles": "CNC(=O)ON=C(SC)C(=O)N(C)C", "outcome": "inactive"}
{"smiles": "CCOP(=S)(OCC)Oc1ccc([N+](=O)[O-])cc1", "AC50": "0.39 µM (active)"}
{"smiles": "CC(C1CC1)C(O)(Cn1cncn1)c1ccc(Cl)cc1", "note": "(stereo not given)", "AC50": "3.21 µM (active)"}
{"smiles": "FC(F)C(F)(F)OCC(Cn1cncn1)c1ccc(Cl)cc1Cl", "note": "(stereo not given)", "outcome": "inactive"}
{"smiles": "C#CC(C)(C)NC(=O)c1cc(Cl)cc(Cl)c1", "AC50": "23.7 µM (active)"}
{"smiles": "COP(=O)(NC(C)=O)SC", "note": "(stereo not given)", "outcome": "inactive"}
{"smiles": "CCOP(=S)(OCC)Oc1cc(C)nc(C(C)C)n1", "AC50": "6.6 µM (active)"}
{"smiles": "O=C(O)c1cc(Oc2ccc(C(F)(F)F)cc2Cl)ccc1[N+](=O)[O-]", "outcome": "inactive"}
{"smiles": "CSc1nc(NC(C)C)nc(NC(C)C)n1", "outcome": "inactive"}
{"smiles": "CCOP(=S)(OCC)Oc1ccc2c(C)c(Cl)c(=O)oc2c1", "AC50": "1.67 µM (active)"}
{"smiles": "CNC(=O)ON=C(C)SC", "outcome": "inactive"}
{"smiles": "CCCCN(CC)c1c([N+](=O)[O-])cc(C(F)(F)F)cc1[N+](=O)[O-]", "outcome": "inactive"}
{"smiles": "CN(C)NC(=O)CCC(=O)O", "outcome": "inactive"}
{"smiles": "CCOC(=O)COc1cc(-c2nn(C)c(OC(F)F)c2Cl)c(F)cc1Cl", "outcome": "inactive"}
{"smiles": "CN(C)C(=O)Nc1cccc(C(F)(F)F)c1", "AC50": "52.6 µM (active)"}
{"smiles": "CCc1cccc(C)c1N(C(=O)CCl)C(C)COC", "note": "(stereo not given)", "outcome": "inactive"}
